Results from PubChem BioAssay (Tox21).
Unmarked numbers belong to inactive results. Records with an inconclusive call do not appear. Entries that show only a call come without a potency. Calls of active or inactive are those of the source. Unless noted, the call rests on the fitted dose curve.

Biological target: Thyrotropin-releasing hormone receptor (Homo sapiens) (UniProt P34981)
Assay: qHTS assay to identify small molecule agonists of the thyrotropin-releasing hormone receptor (TRHR) signaling pathway (AID 1346891);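 further: HEK293 cells expressing TRHR with calcium dye readout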
Conditions: TRHR-HEK293 calcium fluorescence, agonist mode; series mostly up to 57.6 µM
Summary of the method: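 Cells: TRHR-Hek293, seeded and incubated 18 h. Dye loading: 2 h at 37 °C. Compound added from DMSO stock by pin tool. Read-out: kinetic calcium fluorescence over 3 min.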

Sequence of Thyrotropin-releasing hormone receptor (Homo sapiens) (P34981 whole entry, looked up): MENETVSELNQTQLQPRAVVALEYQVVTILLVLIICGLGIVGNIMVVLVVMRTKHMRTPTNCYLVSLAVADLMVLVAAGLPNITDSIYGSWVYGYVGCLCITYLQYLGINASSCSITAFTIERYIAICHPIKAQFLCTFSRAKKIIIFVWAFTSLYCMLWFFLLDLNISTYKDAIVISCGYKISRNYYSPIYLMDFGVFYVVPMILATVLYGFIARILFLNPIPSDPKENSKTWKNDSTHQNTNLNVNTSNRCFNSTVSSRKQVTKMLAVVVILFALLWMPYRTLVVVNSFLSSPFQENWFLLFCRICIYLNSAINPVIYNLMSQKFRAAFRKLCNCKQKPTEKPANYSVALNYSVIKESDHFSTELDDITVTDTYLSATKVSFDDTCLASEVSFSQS

Row | SMILES | outcome | activation
1 | CC(=O)N(CC(O)CO)c1c(I)c(C(=O)NCCO)c(I)c(C(=O)NCC(O)CO)c1I (stereo not given) | inactive | 
2 | NC(=O)COCCN1CCN(C(c2ccccc2)c2ccc(Cl)cc2)CC1 (stereo not given) | inactive | 
3 | CC(=O)CC(C)(C)C1CCCCC1 | inactive | 
4 | C[C@H](NC(CCc1ccccc1)C(=O)O)C(=O)N1CCC[C@H]1C(=O)O (stereo not given in full) | inactive | 
5 | CCC(=O)OC(C)c1ccccc1 (stereo not given) | inactive | 
6 | OC[C@]1(O)OC[C@@H](O)[C@H](O)[C@@H]1O | inactive | 
7 | C=COCC1CCC(CO)CC1 (stereo not given) | inactive | 
8 | CC1=CC(C)C(C=O)CC1 (stereo not given) | inactive | 
9 | CCc1ccc(O)c(OC)c1 | inactive | 
10 | CN1C(=O)N(C)C(O)C1O (stereo not given) | inactive | 
11 | COC(=O)CC(C)=O | inactive | 
12 | CC/C=C\CC/C=C/CO | inactive | 
13 | CCCCCCCCCCCCCCCCC | inactive | 
14 | O=C1CCCC(=O)C1 | inactive | 
15 | Nc1c[n+](N2CCOCC2)no1 | inactive | 
16 | CO[C@]12C[C@@H](COC(=O)c3cncc(Br)c3)CN(C)[C@@H]1Cc1cn(C)c3cccc2c13 | inactive | 
17 | CC(C)(c1ccc(O)cc1)c1ccc(O)cc1 | inactive | 
18 | COC(=O)NN | inactive | 

Row | SMILES | outcome | activation
19 | O=C1CCCCCCCCCCCN1 | inactive | 
20 | O=C(O)c1ccccc1OP(=O)(O)O | inactive | 
21 | CCCCCCCCCCCCCC=O |  | 0.0389% [at 5.23 µM]
22 | O=C(c1ccccc1)C1CCCCC1 | inactive | 
23 | O=C1CCCN1C1CCCCC1 | inactive | 
24 | NCCCNCCSP(=O)(O)O |  | -0.402% [at 5.23 µM]
25 | Cc1c(O)cccc1O | inactive | 
26 | Cc1ccc(Cl)cc1Cl | inactive | 
27 | CCC(C)C1CCCCC1=O (stereo not given) | inactive | 
28 | CN1CCCC1 | inactive | 
29 | CCOC(=O)c1ccc(C)cc1 | inactive | 
30 | COC(=O)c1cc(C(=O)OC)cc(S(=O)(=O)O)c1 | inactive | 
31 | C=C[Si](OC(=C)C)(OC(=C)C)OC(=C)C | inactive | 
32 | C=C(C)C(=O)OCCCCCCCC(C)C | inactive | 
33 | CCC(C)S (stereo not given) |  | 0.209% [at 2.04 µM]
34 | O=c1cc(CO)occ1O | inactive | 
35 | CN(C)CCCNCCCN(C)C | inactive | 

Test system: not listed separately
Assay: Human pregnane X receptor (PXR) small molecule agonists, qHTS cell viability counter screen (AID 1346977; active means well fitted cell-killing curve with a large enough effect in the repeat runs; further: nearly all actives have a fitted effect of over 50% in size; further: potency means the concentration at half of the fitted maximal effect)
Conditions: PXR-Luc HepG2 viability, CellTiter-Fluor, 24 h; series mostly up to 92.4 µM
Summary of the method: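 Cytotoxicity counter screen run in the same wells as the PXR luciferase assay, using PXR-Luc HepG2 cells in charcoal-stripped serum medium. Viability: CellTiter-Fluor fluorescence after 24hr compound treatment.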

Row | SMILES | Potency | activity change, negative = cytotoxicity
36 | CC(=O)N(CC(O)CO)c1c(I)c(C(=O)NCCO)c(I)c(C(=O)NCC(O)CO)c1I (stereo not given) | inactive | 
37 | NC(=O)COCCN1CCN(C(c2ccccc2)c2ccc(Cl)cc2)CC1 (stereo not given) | inactive | 
38 | CC(=O)CC(C)(C)C1CCCCC1 | inactive | 
39 | C[C@H](NC(CCc1ccccc1)C(=O)O)C(=O)N1CCC[C@H]1C(=O)O (stereo not given in full) | inactive | 
40 | CCC(=O)OC(C)c1ccccc1 (stereo not given) | inactive | 
41 | OC[C@]1(O)OC[C@@H](O)[C@H](O)[C@@H]1O | inactive | 
42 | C=COCC1CCC(CO)CC1 (stereo not given) | inactive | 
43 | CC1=CC(C)C(C=O)CC1 (stereo not given) | inactive | 
44 | CCc1ccc(O)c(OC)c1 | inactive | 
45 | CN1C(=O)N(C)C(O)C1O (stereo not given) | inactive | 
46 | COC(=O)CC(C)=O | inactive | 
47 | CC/C=C\CC/C=C/CO | inactive | 
48 | CCCCCCCCCCCCCCCCC | inactive | 
49 | O=C1CCCC(=O)C1 | inactive | 
50 | Nc1c[n+](N2CCOCC2)no1 | inactive | 
51 | CO[C@]12C[C@@H](COC(=O)c3cncc(Br)c3)CN(C)[C@@H]1Cc1cn(C)c3cccc2c13 | inactive | 
52 | CC(C)(c1ccc(O)cc1)c1ccc(O)cc1 | inactive | 
53 | COC(=O)NN | inactive | 

Row | SMILES | Potency | activity change, negative = cytotoxicity
54 | O=C1CCCCCCCCCCCN1 | inactive | 
55 | O=C(O)c1ccccc1OP(=O)(O)O | inactive | 
56 | CCCCCCCCCCCCCC=O |  | -1.66% [at 8.39 µM]
57 | O=C(c1ccccc1)C1CCCCC1 | inactive | 
58 | O=C1CCCN1C1CCCCC1 | inactive | 
59 | NCCCNCCSP(=O)(O)O |  | 7.22% [at 8.39 µM]
60 | Cc1c(O)cccc1O | inactive | 
61 | Cc1ccc(Cl)cc1Cl | inactive | 
62 | CCC(C)C1CCCCC1=O (stereo not given) | inactive | 
63 | CN1CCCC1 | inactive | 
64 | CCOC(=O)c1ccc(C)cc1 | inactive | 
65 | COC(=O)c1cc(C(=O)OC)cc(S(=O)(=O)O)c1 | inactive | 
66 | C=C[Si](OC(=C)C)(OC(=C)C)OC(=C)C | inactive | 
67 | C=C(C)C(=O)OCCCCCCCC(C)C | 976 nM (active) | 
68 | CCC(C)S (stereo not given) |  | 2.43% [at 3.27 µM]
69 | O=c1cc(CO)occ1O | inactive | 
70 | CN(C)CCCNCCCN(C)C | inactive | 
